Experiment [1] in a line: NCI Yeast Anticancer Drug Screen. Data for the rad50 strain (AID 155).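 Further: 0% = growth of vehicle-only cultures of the same strain.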 The following applies: S. cerevisiae rad50 strain growth inhibition; at 50.0 µM; active compounds read high. The gist of the method: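 Genetically altered yeast (DNA repair pathway); compound treatment; growth inhibition vs vehicle ctrl.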
Experiment [2] is described as follows: NCI Yeast Anticancer Drug Screen. Data for the mec2-1 strain (AID 157). The note with it: S. cerevisiae mec2-1 strain, at 50.0 µM, active compounds read high. The gist of the method: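 Yeast mec2-1 mutant treated with compound. Readout: growth inhibition vs vehicle controls.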
Experiment [3] in a line: NCI Yeast Anticancer Drug Screen. Data for the sgs1 mgt1 strain (AID 161).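 Further: 0% = growth of cultures given vehicle only.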 The note with it: S. cerevisiae sgs1 mgt1 strain, at 50.0 µM, active compounds read high. The gist of the method: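 Mutant yeast exposed to compound; growth scored against vehicle-only wells.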
Experiment [4] is described as follows: NCI Yeast Anticancer Drug Screen. Data for the cln2 rad14 strain (AID 165).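 Further: 0% = growth equal to vehicle treated cultures.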 The note with it: S. cerevisiae cln2 rad14 strain, at 50.0 µM, active compounds read high. In a few lines: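 cln2 rad14 yeast strain; compound exposure; growth inhibition read vs vehicle controls.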
The nature of experiment [5]: NCI Yeast Anticancer Drug Screen. Data for the bub3 strain (AID 167). The note with it: S. cerevisiae bub3 mutant strain, at 50.0 µM, active compounds read high. The gist of the method: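 Yeast carrying a defined mutation is treated with each compound, and growth is compared with that of vehicle-exposed cells to give inhibition.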
Experiment [6] can be described thus: NCI Yeast Anticancer Drug Screen. Data for the mlh1 rad18 strain (AID 175). The following applies: S. cerevisiae mlh1 rad18 strain growth inhibition; at 50.0 µM; active compounds read high. In a few lines: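 Yeast w/ defined DNA-repair lesions; compound exposure; growth vs vehicle controls → % inhibition.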

Here are results for 37 molecules from PubChem BioAssay (NCI).

The panel holds about 79,000 compounds, 15% with a hit somewhere; the sample as a whole holds those more often. Values without a mark were called inactive. Calls of active or inactive are those of the source. No stated cut-off is given here; in the data, active means growth inhibition above about 70%; inactive means the rest. Where a SMILES comes first, the peptide text is derived from it. [ ]: non-standard residue; d: D form. The star is where a group is joined. Cbz = O=C(OCc1ccccc1)*; Nva = CCC[CH](N)C(=O)O

With `CO/N=C1/c2sccc2[C@H](NC(=O)C(Cc2ccccc2)NC(=O)OC(C)(C)C)[C@@H]1O` (some centres not stated), the growth inhibition was -18.2% in experiment [1]; -13.1% in experiment [2]; -14% in experiment [3]; -11.9% in experiment [4]; -2.35% in experiment [5]; 13.7% in experiment [6].

`N/N=C(\C(=O)Nc1c(Cl)cc([N+](=O)[O-])cc1Cl)C(c1cnc2ccc([N+](=O)[O-])cc2n1)[N+](=O)[O-]` (configuration not stated): the growth inhibition was -38.7% in experiment [1]; 0.7% in experiment [2]; 10.4% in experiment [3]; 15.1% in experiment [4]; -23.5% in experiment [5]; -26.6% in experiment [6].

Turning to `O=C(O)/C(=C\c1cc2c(cc1[N+](=O)[O-])OCO2)c1ccccc1`, the growth inhibition in experiment [1] was 3.8%; in experiment [2] it was -5.35%; in experiment [3] it was 6.8%; in experiment [4], -41%; in experiment [5], -22.9%; in experiment [6], 17.9%.

For `Cc1ccc(S(=O)(=O)Oc2ccccc2C(=O)O)cc1`, the growth inhibition is -7.9% in experiment [1]; -14.7% in experiment [2]; -12.3% in experiment [3]; -55.3% in experiment [4]; 14.4% in experiment [5]; -13.5% in experiment [6].

Regarding `CCC(=O)NCCCCCN1CCCCC1`, the growth inhibition in experiment [1] is 8.55%; in experiment [2], 5.35%; in experiment [3] it was 9.75%; in experiment [4], -15.6%; in experiment [5] it was -1.1%; in experiment [6] it was 9.05%.

Turning to `CCOCCOC(=O)OCCOCC`, the growth inhibition is 10.3% in experiment [1]; 1.9% in experiment [2]; 22.4% in experiment [3]; -4.3% in experiment [4]; 12.1% in experiment [5]; 28% in experiment [6].

Take `CC(=O)c1c(C)cc(C(C)(C)C)cc1C`: the growth inhibition was 18.4% in experiment [1]; -1.1% in experiment [2]; 12.8% in experiment [3]; -0.55% in experiment [4]; 9.3% in experiment [5]; 13.8% in experiment [6].

For `COc1ccc(NC(=O)C(Br)C(Br)c2ccccc2)c(Cl)c1` (configuration not stated), the growth inhibition in experiment [1] was 96.8% (active); in experiment [2], 97.2% (active); in experiment [3], 97.2% (active); in experiment [4], 97.3% (active); in experiment [5], 97% (active); in experiment [6], 97.2% (active).

Take `C#CC(C)(C)Nc1ccccc1`: the growth inhibition in experiment [1] is -10.8%; in experiment [2], 2.9%; in experiment [3] it was -6.6%; in experiment [4], -6.2%; in experiment [5] it was -4.95%; in experiment [6] it was 4.9%.

`COC(=O)c1ccccc1-c1ccccc1[N+](=O)[O-]`: the growth inhibition is 3.15% in experiment [1]; -1.75% in experiment [2]; 2.5% in experiment [3]; 2.6% in experiment [4]; -7.35% in experiment [5]; -3% in experiment [6].

As to `COC(=O)c1ccc(CS(=O)(=O)c2ccccc2)cc1`, the growth inhibition in experiment [1] was 2%; in experiment [2], -6.3%; in experiment [3], 4.6%; in experiment [4], 7.1%; in experiment [5], 14.7%; in experiment [6], -11.5%.

In the case of `CCN(CC)CCNc1cc(C)nc(/N=C(\N)Nc2ccc(Cl)cc2)n1`, the growth inhibition was 23.9% in experiment [1]; 1.05% in experiment [2]; 18.1% in experiment [3]; -14.8% in experiment [4]; 11.6% in experiment [5]; 30.8% in experiment [6].

`COC(=O)C1CCCN1C(=O)C(C)=O` (configuration not stated): the growth inhibition in experiment [1] is 16.9%; in experiment [2], 10.4%; in experiment [3], -4.85%; in experiment [4], -40.5%; in experiment [5], 5.4%; in experiment [6], -5.45%.

For the molecule `CN(C)Cc1c(-c2ccccc2)c(-c2ccccc2)c2ccccn12`, the growth inhibition is -7.15% in experiment [1]; -21.8% in experiment [2]; 14.1% in experiment [3]; 2.8% in experiment [4]; 0.75% in experiment [5]; 9.6% in experiment [6].

`CC(=O)OC1OC(C)C(OC(=O)c2ccccc2)C1OC(C)=O` (configuration not stated): the growth inhibition in experiment [1] is 21.1%; in experiment [2] it was -3.15%; in experiment [3] it was 2.3%; in experiment [4], -1.25%; in experiment [5], 6.25%; in experiment [6], 33.6%.

With `Cc1ccccc1C(=O)N(C(C)C)C(C)C`, the growth inhibition was 12.8% in experiment [1]; -6.45% in experiment [2]; 7.2% in experiment [3]; -12.6% in experiment [4]; 15.2% in experiment [5]; 1% in experiment [6].

With `Cc1cccc(Cl)c1N=Nc1c(N)nc(N)[nH]c1=O`, the growth inhibition in experiment [1] was 15.8%; in experiment [2] it was -20.8%; in experiment [3] it was -5.1%; in experiment [4], -4.8%; in experiment [5], -0.35%; in experiment [6] it was -0.5%.

As to `COc1ccc(C=Nc2c(N)[nH]c(=S)[nH]c2=O)cc1`, the growth inhibition in experiment [1] was -15%; in experiment [2], -12.8%; in experiment [3], -4.15%; in experiment [4], 0.7%; in experiment [5], -27.8%; in experiment [6] it was -51.7%.

With `Cc1cc(Cl)ccc1N=C1NC(=O)C(CC(=O)Nc2cccc(Cl)c2)S1` (configuration not stated), the growth inhibition was 28.6% in experiment [1]; 15% in experiment [2]; -8.85% in experiment [3]; 27.6% in experiment [4]; 1.8% in experiment [5]; 10.2% in experiment [6].

`CC(=O)N1Cc2c(cc(C)[nH]c2=O)C1=O`: the growth inhibition in experiment [1] was 9%; in experiment [2], 10.5%; in experiment [3] it was 6.45%; in experiment [4], 10.7%; in experiment [5], 1.05%; in experiment [6] it was 7.65%.

Consider `COc1ccc(N=Cc2c(O)c(O)c(C(C)C)c3cc(C)c(-c4c(C)cc5c(C(C)C)c(O)c(O)c(C=Nc6ccc(OC)cc6)c5c4O)c(O)c23)cc1`, for which the growth inhibition was 2.2% in experiment [1]; 1.75% in experiment [2]; -12.2% in experiment [3]; -18.4% in experiment [4]; -5.75% in experiment [5]; -6.2% in experiment [6].

In the case of `C=C(C)c1ccc(B2Nc3ccccc3N2)cc1`, the growth inhibition in experiment [1] is 53.6%; in experiment [2], 30.2%; in experiment [3] it was 45.6%; in experiment [4] it was 18.8%; in experiment [5] it was 40.8%; in experiment [6], 58.5%.

`COc1ccc(/C=C2/N=C(c3ccccc3)OC2=O)cc1`: the growth inhibition in experiment [1] is -2.75%; in experiment [2], -8.35%; in experiment [3], -0.3%; in experiment [4] it was -28.9%; in experiment [5], -1.75%; in experiment [6], -6.8%.

`Cc1cc(C)n2c(-c3ccccc3)nnc2c1`: the growth inhibition was 19.1% in experiment [1]; -7.2% in experiment [2]; -20.2% in experiment [3]; -7.05% in experiment [4]; 8.05% in experiment [5]; -8.85% in experiment [6].

`COc1ccc(/C=N/N=C/c2ccc(OC)cc2)cc1`: the growth inhibition was 22.3% in experiment [1]; 0.7% in experiment [2]; -14.1% in experiment [3]; -34.5% in experiment [4]; -19.8% in experiment [5]; 17.8% in experiment [6].

With `COc1ccc2nccc(NCCCN3CCN(CCCNc4ccnc5ccc(OC)cc45)CC3)c2c1`, the growth inhibition in experiment [1] is 15.8%; in experiment [2], 1%; in experiment [3] it was 32.8%; in experiment [4], -6.2%; in experiment [5], 48.5%; in experiment [6], -26.9%.

Consider `O=C(O)CC(O)C(F)(F)F` (configuration not stated), for which the growth inhibition in experiment [1] was 17.4%; in experiment [2], 0.45%; in experiment [3], 1.95%; in experiment [4] it was 8.65%; in experiment [5] it was 5.3%; in experiment [6] it was 26.5%.

For the molecule `O=C(CSc1nnc(-c2ccc(N=Cc3ccc(Cl)cc3)cc2)o1)Nc1ccc(Cl)cc1`, the growth inhibition in experiment [1] was 3.1%; in experiment [2], -41%; in experiment [3], -2.25%; in experiment [4], -66%; in experiment [5], -11.8%; in experiment [6], 0%.

Regarding `COc1ccc(N=Nc2sc(N)nc2-c2cccc([N+](=O)[O-])c2)cc1`, the growth inhibition in experiment [1] was 5%; in experiment [2] it was 4.85%; in experiment [3], 10.1%; in experiment [4], -13.8%; in experiment [5] it was 8.6%; in experiment [6], 11.7%.

Turning to `CCCC(NC(=O)OCc1ccccc1)C(=O)NC(CCSC)C(N)=O` (configuration not stated) (Cbz-[Nva]-Met-NH2; configuration not given here), the growth inhibition is 28.2% in experiment [1]; -5.35% in experiment [2]; -5.95% in experiment [3]; 5.6% in experiment [4]; -4.6% in experiment [5]; -27.9% in experiment [6].

Take `COc1ccc(NC(=O)c2cc3cc(N=Nc4ccc(Br)cc4)ccc3oc2=O)cc1`: the growth inhibition in experiment [1] is -30.9%; in experiment [2], 14.4%; in experiment [3], -15.2%; in experiment [4], 0.05%; in experiment [5] it was -28.5%; in experiment [6], -17.6%.

For `CCOC(=O)/C(N=Nc1ccc(O)cc1)=C(\C)O`, the growth inhibition in experiment [1] is -6.4%; in experiment [2], 28.4%; in experiment [3] it was 17.7%; in experiment [4], 24.9%; in experiment [5], -1.2%; in experiment [6] it was -0.65%.

Take `CC1=C(C)CN(CCC(=O)O)C(C(N)=O)C1` (configuration not stated): the growth inhibition was -11.9% in experiment [1]; -2.3% in experiment [2]; -3.8% in experiment [3]; 17.5% in experiment [4]; 18.5% in experiment [5]; -10.1% in experiment [6].

Turning to `CCOc1ccc(N2C(=O)NC3(c4ccccc4)N(C)C(=O)N(C)C23c2ccccc2)cc1` (configuration not stated), the growth inhibition in experiment [1] is -2.7%; in experiment [2], -7.95%; in experiment [3], 13.8%; in experiment [4], 1.3%; in experiment [5], 17.1%; in experiment [6] it was -16.8%.

As for `CC1=Nc2nc(=N)nc3cccc(n23)N1`, the growth inhibition in experiment [1] was -3.55%; in experiment [2], -6.55%; in experiment [3], -7%; in experiment [4], -6%; in experiment [5], -7.7%; in experiment [6] it was 5.95%.

For `Cc1cc(NCCN(C(C)C)C(C)C)nc(Nc2nc3ccc(Cl)cc3[nH]2)n1`, the growth inhibition was -13% in experiment [1]; -16.5% in experiment [2]; -10.2% in experiment [3]; -45.2% in experiment [4]; 1.95% in experiment [5]; -44.5% in experiment [6].

On to `COc1ccc(C2=NN(C(C)=O)c3nc4ccccc4nc3O2)cc1`, for which the growth inhibition in experiment [1] is -25.2%; in experiment [2], -28.8%; in experiment [3], -20%; in experiment [4] it was -5.9%; in experiment [5], -24.6%; in experiment [6], -12.6%.
